Assay results: PubChem BioAssay AID1159580 (chemical genetic matrix, 2015)
The campaign covered roughly 5,500 compounds. About 2,000 (36%) were called active. Roughly 18% stayed inconclusive and do not appear here. Cut-off read from the data, not from the text of the source: active = normalized growth mostly below about 0.91 (no sharp cut-off); inconclusive = no clear call, values can overlap the other calls; inactive = mostly above about 0.92. The list shows a part of the results.

Experiment: chemical genetic growth profiling, strain panel (AID 1159580);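 note: tested at 20 µM; growth read once vehicle control cultures reached saturation at 30 °C; 1 = growth at the plate median or of vehicle wells; lower values mean less growth of the strain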
Conditions: growth OD

Measured: normalized growth

NC(N)=NS(=O)(=O)c1ccc(N)cc1
inactive: S. cerevisiae deletion strains, locus YJR066W, strain TOR1, hits give low values 0.909 | S. cerevisiae deletion strains, locus YKL009W, strain mrt4, hits give low values 0.993 | S. cerevisiae deletion strains, locus YKL068W, hits give low values 1 | S. cerevisiae deletion strains, locus YKL085W, strain MDH1 (second series), hits give low values 1.02 | S. cerevisiae deletion strains, locus YKL085W, strain MDH1, hits give low values 1.02 | S. cerevisiae deletion strains, locus YKL160W, strain elf1, hits give low values 0.996 | S. cerevisiae deletion strains, locus YKL190W, strain CNB1, hits give low values 1.01 | S. cerevisiae deletion strains, locus YKR001C, strain vps1, hits give low values 1.01 | S. cerevisiae deletion strains, locus YKR026C, strain gcn3, hits give low values 0.955 | S. cerevisiae deletion strains, locus YKR091W, strain srl3, hits give low values 0.991 | S. cerevisiae deletion strains, locus YLL001W, strain dnm1, hits give low values 0.998 | S. cerevisiae deletion strains, locus YLL026W, hits give low values 0.991 | S. cerevisiae deletion strains, locus YLL041C, strain sdh2, hits give low values 0.973 | S. cerevisiae deletion strains, locus YLR027C, strain aat2, hits give low values 0.974 | S. cerevisiae deletion strains, locus YLR039C, strain RIC1, hits give low values 1.02 | S. cerevisiae deletion strains, locus YLR058C, strain SHM2, hits give low values 1.02 | S. cerevisiae deletion strains, locus YLR102C, strain apc9, hits give low values 0.986 | S. cerevisiae deletion strains, locus YLR113W, strain HOG1, hits give low values 0.967 | S. cerevisiae deletion strains, locus YLR221C, strain rsa3, hits give low values 0.984 | S. cerevisiae deletion strains, locus YLR258W, strain gsy2, hits give low values 0.998 | S. cerevisiae deletion strains, locus YLR262C, strain YPT6 (second series), hits give low values 0.984 | S. cerevisiae deletion strains, locus YLR262C, strain YPT6, hits give low values 1.03 | S. cerevisiae deletion strains, locus YLR268W, strain sec22, hits give low values 0.996 | S. cerevisiae deletion strains, locus YLR320W, strain mms22, hits give low values 0.992 | S. cerevisiae deletion strains, locus YLR330W, strain CHS5, hits give low values 1.01 | S. cerevisiae deletion strains, locus YLR342W, strain FKS1 (second series), hits give low values 1.01 | S. cerevisiae deletion strains, locus YLR342W, strain FKS1, hits give low values 0.977 | S. cerevisiae deletion strains, locus YLR357W, strain rsc2, hits give low values 0.986 | S. cerevisiae deletion strains, locus YLR370C, strain arc18, hits give low values 0.981 | S. cerevisiae deletion strains, locus YLR371W, strain rom2, hits give low values 0.993 | S. cerevisiae deletion strains, locus YLR384C, strain iki3, hits give low values 0.995 | S. cerevisiae deletion strains, locus YLR418C, strain cdc73, hits give low values 0.994 | S. cerevisiae deletion strains, locus YML016C, strain PPZ1, hits give low values 1.01 | S. cerevisiae deletion strains, locus YML032C, strain rad52, hits give low values 0.987 | S. cerevisiae deletion strains, locus YML120C, strain ndi1, hits give low values 0.978 | S. cerevisiae deletion strains, locus YML124C, strain tub3, hits give low values 0.992 | S. cerevisiae deletion strains, locus YMR058W, strain fet3, hits give low values 0.984 | S. cerevisiae deletion strains, locus YMR078C, strain ctf18, hits give low values 0.997 | S. cerevisiae deletion strains, locus YMR125W, strain sto1, hits give low values 0.966 | S. cerevisiae deletion strains, locus YMR129W, hits give low values 0.997 | S. cerevisiae deletion strains, locus YMR205C, strain PFK2, hits give low values 1 | S. cerevisiae deletion strains, locus YMR223W, strain ubp8, hits give low values 0.996 | S. cerevisiae deletion strains, locus YMR231W, strain pep5, hits give low values 1 | S. cerevisiae deletion strains, locus YMR307W, strain GAS1, hits give low values 1.03 | S. cerevisiae deletion strains, locus YNL067W, strain RPL9B, hits give low values 1.03 | S. cerevisiae deletion strains, locus YNL071W, strain lat1, hits give low values 0.986 | S. cerevisiae deletion strains, locus YNL128W, strain TEP1, hits give low values 1.03 | S. cerevisiae deletion strains, locus YNL153C, strain GIM3, hits give low values 1.04 | S. cerevisiae deletion strains, locus YNL183C, strain NPR1, hits give low values 0.918 | S. cerevisiae deletion strains, locus YNL209W, strain ssb2, hits give low values 0.993 | S. cerevisiae deletion strains, locus YNL233W, strain BNI4, hits give low values 1.03 | S. cerevisiae deletion strains, locus YNL248C, strain rpa49, hits give low values 0.972 | S. cerevisiae deletion strains, locus YNL250W, strain rad50, hits give low values 0.987 | S. cerevisiae deletion strains, locus YNL271C, strain bni1, hits give low values 0.985 | S. cerevisiae deletion strains, locus YNL298W, strain CLA4, hits give low values 0.994 | S. cerevisiae deletion strains, locus YNL307C, strain MCK1, hits give low values 0.987 | S. cerevisiae deletion strains, locus YNL322C, strain KRE1 (second series), hits give low values 0.967 | S. cerevisiae deletion strains, locus YNR049C, strain mso1, hits give low values 0.981 | S. cerevisiae deletion strains, locus YNR052C, strain pop2, hits give low values 0.986 | S. cerevisiae deletion strains, locus YOL006C, strain TOP1, hits give low values 1.09 | S. cerevisiae deletion strains, locus YOL012C, strain htz1 0.841 | S. cerevisiae deletion strains, locus YOL147C, strain pex11, hits give low values 0.992 | S. cerevisiae deletion strains, locus YOR001W, strain rrp6, hits give low values 0.986 | S. cerevisiae deletion strains, locus YOR061W, strain CKA2, hits give low values 1.02 | S. cerevisiae deletion strains, locus YOR069W, strain VPS5, hits give low values 1.01 | S. cerevisiae deletion strains, locus YOR070C, strain gyp1, hits give low values 0.979 | S. cerevisiae deletion strains, locus YOR080W, strain dia2, hits give low values 0.985 | S. cerevisiae deletion strains, locus YOR083W, strain WHI5, hits give low values 0.979 | S. cerevisiae deletion strains, locus YOR106W, strain vam3, hits give low values 0.976 | S. cerevisiae deletion strains, locus YOR136W, strain idh2, hits give low values 0.986 | S. cerevisiae deletion strains, locus YOR144C, strain elg1, hits give low values 0.99 | S. cerevisiae deletion strains, locus YOR184W, strain ser1, hits give low values 1.02 | S. cerevisiae deletion strains, locus YOR231W, strain MKK1, hits give low values 0.98 | S. cerevisiae deletion strains, locus YOR265W, strain rbl2, hits give low values 0.979 | S. cerevisiae deletion strains, locus YOR270C, strain vph1, hits give low values 0.973 | S. cerevisiae deletion strains, locus YOR290C, strain snf2, hits give low values 0.992 | S. cerevisiae deletion strains, locus YOR316C, strain cot1, hits give low values 0.993 | S. cerevisiae deletion strains, locus YPL051W, strain arl3, hits give low values 0.997 | S. cerevisiae deletion strains, locus YPL055C, strain LGE1, hits give low values 1.07 | S. cerevisiae deletion strains, locus YPL078C, strain atp4, hits give low values 0.994 | S. cerevisiae deletion strains, locus YPL106C, strain sse1, hits give low values 0.953 | S. cerevisiae deletion strains, locus YPL240C, strain hsp82, hits give low values 0.991 | S. cerevisiae deletion strains, locus YPL256C, strain CLN2, hits give low values 0.953 | S. cerevisiae deletion strains, locus YPR119W, strain clb2, hits give low values 0.994 | S. cerevisiae deletion strains, locus YPR141C, strain kar3, hits give low values 0.997 | S. cerevisiae deletion strains, locus YPR163C, strain tif3, hits give low values 0.997 | S. cerevisiae deletion strains, locus YPR167C, strain met16, hits give low values 0.993 | S. cerevisiae deletion strains, strain wtn01, hits give low values 0.988 | S. cerevisiae strains, strain wild type, hits give low values 1.02
